Test results taken from paper PMC5700166.
Numbering of substitutions follows the chain as printed.

Legend:
Experiment in all cases: protein-binding microarray (PBM); PBM: ~300 nM protein, 6 mM HEPES pH 7.8, 80 mM KCl, 0.5 mM EDTA, 0.5 mM EGTA, 6% glycerol, 35 ng/ul poly-dIdC, 1% milk, 1 h, room temperature; Ap Aiptasia and Nv Nematostella (sea anemones) / Co Capsaspora / Aq Amphimedon (sponge) / Dm Drosophila / Hu human; RHD is the Rel homology domain; high values mean tight binding
Conditions in all cases: dsDNA, one strand shown
GST-Ap-NF-kB RHD = molecular target: T1, GST-Ap-NF-kB RHD (Exaiptasia pallida (Aiptasia), UniProt A0A913YAJ5 2-422)
T1 sequence: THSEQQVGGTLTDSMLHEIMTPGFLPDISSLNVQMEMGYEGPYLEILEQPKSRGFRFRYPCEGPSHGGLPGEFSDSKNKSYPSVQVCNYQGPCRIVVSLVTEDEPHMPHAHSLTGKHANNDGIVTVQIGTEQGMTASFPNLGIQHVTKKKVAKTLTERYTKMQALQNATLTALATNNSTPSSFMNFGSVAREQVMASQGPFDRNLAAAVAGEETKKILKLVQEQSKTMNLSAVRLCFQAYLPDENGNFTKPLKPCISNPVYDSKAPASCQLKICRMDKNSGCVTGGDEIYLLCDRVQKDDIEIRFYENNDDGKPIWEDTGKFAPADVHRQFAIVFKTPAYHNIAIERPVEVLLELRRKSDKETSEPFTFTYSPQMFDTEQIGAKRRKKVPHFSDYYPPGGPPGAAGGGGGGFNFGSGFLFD

[1] = molecular target: T2, GST-Nv-NF-kB (Cys allele) (Nematostella vectensis, UniProt E5G601 2-411)
T2 sequence: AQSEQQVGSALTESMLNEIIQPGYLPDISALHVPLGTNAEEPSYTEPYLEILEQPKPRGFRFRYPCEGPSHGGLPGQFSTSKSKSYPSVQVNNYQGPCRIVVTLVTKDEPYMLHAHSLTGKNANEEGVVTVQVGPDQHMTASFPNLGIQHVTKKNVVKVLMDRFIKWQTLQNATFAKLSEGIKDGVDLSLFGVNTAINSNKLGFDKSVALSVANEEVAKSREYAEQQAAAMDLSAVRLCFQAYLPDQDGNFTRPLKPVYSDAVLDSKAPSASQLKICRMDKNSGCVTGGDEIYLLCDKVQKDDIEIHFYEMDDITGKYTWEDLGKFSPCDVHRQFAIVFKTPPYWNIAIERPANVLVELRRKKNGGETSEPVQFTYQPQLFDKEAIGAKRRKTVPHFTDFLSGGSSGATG

[2] = molecular target: T3, GST-Nv-NF-kB (Ser allele) (Nematostella vectensis, UniProt A7UNT2 2-411)
T3 sequence: T2 sequence with Q21R, C66S, S207N, E215Q, V217A, E225K, A268E, D399E

GST-Co-NF-kB = molecular target: T4, GST-Co-NF-kB (Capsaspora owczarzaki, UniProt F1ARL5 200-546)
T4 sequence: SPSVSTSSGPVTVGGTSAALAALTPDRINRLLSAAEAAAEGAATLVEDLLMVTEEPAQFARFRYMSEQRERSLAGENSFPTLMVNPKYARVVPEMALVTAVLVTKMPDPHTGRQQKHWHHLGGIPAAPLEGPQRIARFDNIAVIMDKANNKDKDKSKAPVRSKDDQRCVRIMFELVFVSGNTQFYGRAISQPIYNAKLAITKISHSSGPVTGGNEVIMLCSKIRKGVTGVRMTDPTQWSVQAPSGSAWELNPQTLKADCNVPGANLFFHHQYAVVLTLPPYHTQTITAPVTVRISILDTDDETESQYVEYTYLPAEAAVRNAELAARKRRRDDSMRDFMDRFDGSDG

GST-Dm-Relish = molecular target: T5, GST-Dm-Relish (Drosophila melanogaster, UniProt Q94527 99-473)
T5 sequence: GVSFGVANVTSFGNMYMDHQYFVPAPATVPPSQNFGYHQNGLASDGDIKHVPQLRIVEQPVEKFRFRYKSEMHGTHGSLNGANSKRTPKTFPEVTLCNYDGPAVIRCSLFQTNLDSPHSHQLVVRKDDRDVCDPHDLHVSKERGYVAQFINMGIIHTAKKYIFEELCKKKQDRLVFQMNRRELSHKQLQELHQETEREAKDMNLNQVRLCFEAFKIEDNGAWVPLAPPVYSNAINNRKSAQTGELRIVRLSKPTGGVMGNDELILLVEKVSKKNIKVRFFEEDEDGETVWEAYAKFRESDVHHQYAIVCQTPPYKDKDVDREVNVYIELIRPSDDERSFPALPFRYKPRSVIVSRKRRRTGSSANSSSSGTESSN

GST-Aq-NF-kB = molecular target: T6, GST-Aq-NF-kB (Amphimedon queenslandica, UniProt A9Y5G7 2-389)
T6 sequence: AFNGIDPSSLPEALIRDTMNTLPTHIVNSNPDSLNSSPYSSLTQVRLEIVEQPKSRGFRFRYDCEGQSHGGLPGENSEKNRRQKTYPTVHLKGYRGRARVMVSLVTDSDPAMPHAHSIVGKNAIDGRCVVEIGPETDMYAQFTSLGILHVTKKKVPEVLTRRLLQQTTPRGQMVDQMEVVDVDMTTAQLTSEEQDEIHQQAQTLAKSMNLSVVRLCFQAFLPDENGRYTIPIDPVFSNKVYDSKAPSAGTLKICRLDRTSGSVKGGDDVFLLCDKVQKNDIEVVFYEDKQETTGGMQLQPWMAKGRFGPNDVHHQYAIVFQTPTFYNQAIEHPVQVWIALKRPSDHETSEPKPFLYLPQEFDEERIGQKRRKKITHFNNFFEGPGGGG

GST-Hu-p50 = GST-Hu-p50 (Homo sapiens, UniProt P19838 7-356)
Chain of GST-Hu-p50 (P19838 7-356): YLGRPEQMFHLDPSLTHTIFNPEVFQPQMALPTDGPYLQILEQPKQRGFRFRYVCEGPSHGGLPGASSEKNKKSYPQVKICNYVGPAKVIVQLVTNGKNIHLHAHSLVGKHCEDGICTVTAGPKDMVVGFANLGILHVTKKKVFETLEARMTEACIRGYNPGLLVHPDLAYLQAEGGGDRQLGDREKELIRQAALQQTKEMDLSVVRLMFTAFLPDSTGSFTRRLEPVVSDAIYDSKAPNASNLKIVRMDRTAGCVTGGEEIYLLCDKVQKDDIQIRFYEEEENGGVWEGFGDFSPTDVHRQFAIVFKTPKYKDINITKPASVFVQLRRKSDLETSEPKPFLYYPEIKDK

Sequence | binding signal (GST-Ap-NF-kB RHD) | binding signal [1] | binding signal [2] | binding signal (GST-Co-NF-kB) | binding signal (GST-Dm-Relish) | binding signal (GST-Aq-NF-kB) | binding signal (GST-Hu-p50)
CCGATTAACATCAGGAAAACCCCTGATGTTAATCGGGTCTTGATTCGCTTGACGCTGCTG | 8.2 z-score | 8.89 z-score | 6.66 z-score | 2.41 z-score | 8.77 z-score | 9.24 z-score | 7.4 z-score
CCGATTAACATCAGGGGAATCACTGATGTTAATCGGGTCTTGATTCGCTTGACGCTGCTG | 8.92 z-score | 8.19 z-score | 8.51 z-score | 6.78 z-score | 10.6 z-score | 7.41 z-score | 6.51 z-score
CCGATTAACATCAGGGGGATGCATGATGTTAATCGGGTCTTGATTCGCTTGACGCTGCTG | 4.72 z-score | 4.49 z-score | 5.56 z-score | 4.12 z-score | 3.39 z-score | 3.86 z-score | 4.84 z-score
CCGATTAACATCAAGGGGGATATTGATGTTAATCGGGTCTTGATTCGCTTGACGCTGCTG | 5.89 z-score | 6.77 z-score | 7.37 z-score | 5.64 z-score | 5.23 z-score | 6.15 z-score | 6.33 z-score
CCGATTAACATCAGGGAATCTACTGATGTTAATCGGGTCTTGATTCGCTTGACGCTGCTG | 2.43 z-score | 3.44 z-score | 3.68 z-score | 1.94 z-score | 4.76 z-score | 4.82 z-score | 2.96 z-score
CCGATTAACATCATGGGGGGAAATGATGTTAATCGGGTCTTGATTCGCTTGACGCTGCTG | 6.36 z-score | 6.46 z-score | 7.43 z-score | 9.84 z-score | 4.25 z-score | 5.5 z-score | 6.02 z-score
CCGATTAACATCAGGGGGAGGAATGATGTTAATCGGGTCTTGATTCGCTTGACGCTGCTG | 5.2 z-score | 4.58 z-score | 6.46 z-score | 7.99 z-score | 2.99 z-score | 4.59 z-score | 4.89 z-score
CCGATTAACATCACAAAACCCCCTGATGTTAATCGGGTCTTGATTCGCTTGACGCTGCTG | 9.76 z-score | 9.02 z-score | 10.5 z-score | 3.3 z-score | 10.4 z-score | 7.82 z-score | 8.21 z-score
CCGATTAACATCAGCAATCCCCCTGATGTTAATCGGGTCTTGATTCGCTTGACGCTGCTG | 7.85 z-score | 6.26 z-score | 6.95 z-score | 4.31 z-score | 5.79 z-score | 5.16 z-score | 6.73 z-score
CCGATTAACATCAAACAATCCCCTGATGTTAATCGGGTCTTGATTCGCTTGACGCTGCTG | 7.46 z-score | 7.94 z-score | 9.07 z-score | 3.49 z-score | 5.32 z-score | 6.2 z-score | 6.29 z-score
CCGATTAACATCAGGGGATGTGCTGATGTTAATCGGGTCTTGATTCGCTTGACGCTGCTG | 3.15 z-score | 3.45 z-score | 5.32 z-score | 1.81 z-score | 1.41 z-score | 2.79 z-score | 3.33 z-score
CCGATTAACATCAGATTTCCCCATGATGTTAATCGGGTCTTGATTCGCTTGACGCTGCTG | 7.4 z-score | 8.26 z-score | 9.52 z-score | 8.5 z-score | 3.76 z-score | 5.45 z-score | 6.16 z-score
CCGATTAACATCACCCCGTCCCCTGATGTTAATCGGGTCTTGATTCGCTTGACGCTGCTG | 4.62 z-score | 3.83 z-score | 3.99 z-score | 3.98 z-score | 2.65 z-score | 4.15 z-score | 3.21 z-score
CCGATTAACATCAAAGTCCCCCTTGATGTTAATCGGGTCTTGATTCGCTTGACGCTGCTG | 7 z-score | 6.84 z-score | 6.92 z-score | 4.36 z-score | 8.18 z-score | 6.66 z-score | 6.67 z-score
CCGATTAACATCAAAATCCCCCATGATGTTAATCGGGTCTTGATTCGCTTGACGCTGCTG | 9.1 z-score | 9.28 z-score | 10.2 z-score | 6.67 z-score | 8.88 z-score | 7.37 z-score | 7.45 z-score
CCGATTAACATCAGGATAACCCCTGATGTTAATCGGGTCTTGATTCGCTTGACGCTGCTG | 4.52 z-score | 3.22 z-score | 1.82 z-score | 1.72 z-score | 2.74 z-score | 5.12 z-score | 3.08 z-score
CCGATTAACATCAGGGGATTCCATGATGTTAATCGGGTCTTGATTCGCTTGACGCTGCTG | 9.19 z-score | 9.04 z-score | 9.49 z-score | 3.19 z-score | 10 z-score | 6.89 z-score | 6.77 z-score
CCGATTAACATCAGGACTCCCCCTGATGTTAATCGGGTCTTGATTCGCTTGACGCTGCTG | 8.82 z-score | 7.17 z-score | 6.45 z-score | 4.97 z-score | 8.9 z-score | 9.21 z-score | 6.59 z-score
